High-throughput results (PubChem BioAssay)
PfM18AAP inh: blocks P. falciparum M18 aspartyl aminopeptidase | recombinant PfM18AAP, H-Glu-NHMec fluorogenic cleavage | inhibition, % at 7.35 µM | 290,000 tested, 1.2% active | AID 1822;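 active = inhibition above the campaign mean inhibition over all tested compounds plus 3 SD, cut at about 28% in these data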;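 note: 0% = plate median of test compound wells and 100% = 2 mM ZnCl2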
Rce1 inhib: inhibitors of yeast Ras-converting enzyme | Q03530 | yeast membranes, quenched prenylated peptide cleavage fluorescence | calls only | 290,000 tested, 0.27% active;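 active = fall in fluorescence gain of 50% or more versus controls, with final raw signal at or below 3038400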;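 note: plate controls were neutral control wells for no effect and wells lacking membranes for full effect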
Target sequence (Q03530 whole entry, looked up): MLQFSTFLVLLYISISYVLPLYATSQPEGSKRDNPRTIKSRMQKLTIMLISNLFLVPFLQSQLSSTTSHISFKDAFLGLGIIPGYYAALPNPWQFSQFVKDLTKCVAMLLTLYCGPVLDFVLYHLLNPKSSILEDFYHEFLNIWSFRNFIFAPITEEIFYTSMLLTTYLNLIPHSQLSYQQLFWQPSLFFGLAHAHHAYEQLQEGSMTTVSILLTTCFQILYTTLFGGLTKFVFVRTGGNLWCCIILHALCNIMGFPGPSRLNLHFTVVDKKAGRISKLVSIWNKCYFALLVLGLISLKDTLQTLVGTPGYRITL
Granule exo inh: lytic granule exocytosis inhibition | TALL-104 LAMP-1 surface exposure, flow cytometry; cells stimulated with thapsigargin and PMA | inhibition, % at 10 µM | 360,000 tested, 0.66% active | AID 651702;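 active = inhibition above about 55%, limit read from the data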
ABHD5-PLIN5 inh: inhibitors of human ABHD5-perilipin-5 interaction; Q00G26+Q8WTS1; Split G. princeps luciferase complementation, luminescence, 4 h; inhibition, % at 4 µM; 360,000 tested, 0.78% active; AID 602281;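 active = inhibition above the mean inhibition across every tested compound plus 3 SD, cut at about 22% in these data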;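 note: 0% = DMSO only wells and the 100% control is not disclosed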
Platelet DG rel: platelet dense granule release activity | human platelet-rich plasma, SFLLRN dense granule ATP release, luminescence | inhibition, %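 (compounds screened at 7.5 µM in platelet-rich plasma)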 | 300,000 tested, 0.22% active;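 active = mean replicate score, as percent of positive control, at or above 50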
* marks the source's active call; other numbers are inactive results; i = inactive; . = no result shown; + = active, no number. An excerpt weighted towards active compounds, which were near 2.6% of everything screened.

SMILES	PfM18AAP inh	Rce1 inhib	Granule exo inh	ABHD5-PLIN5 inh	Platelet DG rel
O=C(CCSc1ccc(Cl)cc1)NC1CCCC1	0	i	-3	-6	-2
Fc1ccc(-n2c(-c3ccco3)n[nH]c2=S)cc1	16	i	-5	5	-2
c1cc2c3c(cccc3c1)NC1(CCC3(CC1)Nc1cccc4cccc(c14)N3)N2	-5	i	60*	12	14
CCN1CCN(C(=S)c2ccc(SC)cc2)CC1	31*	i	-1	-1	-2
COc1ccc(CCNC(=O)Cc2cc(OCc3ccccc3)c(OC)cc2[N+](=O)[O-])cc1OC	3	i	2	-1	-1
Cc1ccc(N2C(=O)c3ccccc3C2O)nc1 (configuration not stated)	-6	i	.	.	78*
COCCn1nnnc1CN(Cc1cccnc1)Cc1cc2cc(OC)ccc2[nH]c1=O	29*	i	-4	1	-10
COc1ccccc1N1CCN(C(=O)c2coc(=O)c(Br)c2)CC1	-2	+	-2	-1	-7
COc1ccc2nc3cc(Cl)ccc3c(Nc3cc(CN4CCCC4)c(O)c(CN4CCCC4)c3)c2n1	28*	i	46	5	0
Cc1ccc(NS(=O)(=O)c2cccc3cccnc23)cc1Cl	1	i	-12	-4	1
Cc1nc(SC(C(=O)c2ccccc2)c2ccccc2)nc2ccccc12 (configuration not stated)	-7	+	-3	-6	-16
O=C(Nc1nc(=O)c2ccccc2s1)c1ccc(Cl)cc1	30*	i	5	-8	0
COc1ccc2cc(C(=O)/C=C/c3cc(OC)c(O)c(OC)c3)ccc2c1	29*	i	39	8	-1
CC(=O)ON=C1C=CC(=C(C#N)c2ccccc2)C=C1	.	.	-21	-8	.
CC1=NN(c2ccccc2)C(=O)/C1=C\c1cc(C)n(-c2ccccc2)c1C	-8	i	-3	-1	-15
COc1cc2ccccc2cc1C(=O)Nc1ccccc1N1CCCC1	.	i	4	-1	5
O=C(/C=C/Nc1ccc(F)cc1Br)c1ccccc1	2	i	0	-5	52*
COC(=O)C1=C(C)NC(=O)/C1=C\c1cc(C)n(-c2ccc(F)cc2)c1C	13	i	104*	11	-19
CCCCCCN1C[C@H](n2cc(-c3ccc(F)cc3)nn2)[C@@H](O)C[C@@H]1c1ccccc1	.	.	1	-2	.
CC(/C=N/N1CCN(c2ccccn2)CC1)=C\c1ccccc1	-4	i	76*	-5	-1
Cc1ccc(C(=O)N2NC(c3ccc(F)cc3)C3C(=O)N(c4ccc(C)c(C)c4)C(=O)C32)cc1 (configuration not stated)	5	i	1	3	-1
CCn1cc(C(=O)O)c(=O)c2cc(F)c(N/N=C/c3ccccc3[N+](=O)[O-])cc21	-9	i	72*	2	4
CN(C)S(=O)(=O)c1ccc(-c2csc(N/N=C/c3ccc(O)cc3)n2)cc1	11	i	101*	11	2
O=S(=O)(Nc1nc2c(s1)CCCC2)c1ccc2ccccc2c1	-3	i	1	-4	5
COc1cc(C2C(C(=O)c3ccc(C)o3)=C(O)C(=O)N2c2cc(C)on2)cc(OC)c1OC (configuration not stated)	.	i	2	4	7
SMILES	PfM18AAP inh	Rce1 inhib	Granule exo inh	ABHD5-PLIN5 inh	Platelet DG rel
CCN1/C(=C/C=C/c2sc3ccccc3[n+]2CC)Sc2ccccc21	.	i	75*	9	18
O=C(NC1CCCc2c1cnn2-c1cc(F)cc(F)c1)c1ccncc1 (configuration not stated)	-9	i	-4	4	1
O=C(c1nnsc1S(=O)c1ccc(Cl)cc1)N1CCOCC1 (configuration not stated)	-152	i	43	73*	-1
O=c1/c(=C/c2ccc([N+](=O)[O-])cc2)sc2n1CCCN=2	28*	i	3	-6	33
N#CC1=C(N)SC(N)=C(C#N)C1c1cccc(Oc2ccccc2)c1	3	i	1	1	-6
CCc1nc(C)cn1S(=O)(=O)c1ccc([N+](=O)[O-])cc1	-7	i	-7	-4	1
O=C(O)c1ccccc1NS(=O)(=O)c1ccc(NNC(=S)Nc2ccc(OC(F)F)cc2)c([N+](=O)[O-])c1	44*	i	-1	-8	1
O=C(O)c1ccc(NC2=C(Cl)C(=O)c3ccccc3C2=O)cc1	4	i	70*	3	-3
COc1cc(/C=c2\sc3n(c2=O)CCCN=3)ccc1O	0	i	2	5	19
Nc1nc(-c2cccs2)c(CC(=O)O)s1	10	i	2	-13	-1
Cc1ccc(S(=O)(=O)NNC(=O)C(=O)NNc2ccccn2)cc1	6	i	-2	2	2
Cc1cccc(C)c1OCc1nnc(SCC(=O)Nc2nccs2)o1	28*	i	0	-8	3
Cc1nc(COC(=O)c2cc(O)c3ccccc3c2O)cs1	14	i	64*	7	8
Cc1cc(C)n(CC(=O)N/N=C/c2ccc(C)o2)n1	3	i	5	-3	-3
CCc1ccc(Nc2n[n+](-c3ccccc3)c(/C=C/c3ccccc3)s2)cc1	-2	+	.	.	6
Cc1noc(/C=C/c2ccco2)c1S(=O)(=O)N1CCC(C(=O)N2CCc3ccccc3C2)CC1	0	i	2	22*	-6
COc1ccc(CCNC(=O)CN(c2ccccc2OC)S(=O)(=O)c2ccc(C)cc2)cc1	6	i	10	4	12
N=c1c2c(ncn1Cc1ccco1)Oc1c(ccc3ccccc13)C2c1ccccc1 (configuration not stated)	5	i	8	-1	8
O=c1/c(=C/c2ccc(O)c([N+](=O)[O-])c2)sc2nc3ccccc3n12	1	.	70*	1	.
COc1ccc(N(CC(=O)N/N=C/c2ccc(OC)c(OC)c2)S(=O)(=O)c2ccccc2)cc1	-1	i	-3	-3	16
CCCN1C=CC(=C2C(=O)c3ccccc3C2=O)C=C1	2	i	0	4	64*
CC(C)c1c(C(=O)N/N=C/c2ccsc2)nnn1-c1nonc1N	-7	+	3	2	20
Cc1ccc(S(=O)(=O)N2CCCCC2)cc1NC(=O)c1cccs1	.	.	-5	4	.
CCOC(=O)CNC(=O)c1cccs1	3	i	3	-2	1
Cc1ccc(C2=CC(c3ccccc3)n3ncnc3N2)cc1 (configuration not stated)	.	i	68*	-4	-4
COc1cc(CC(NC(C)=O)C(=O)NC2CCN(C(=O)c3cc(OC)c(OC)c(OC)c3)CC2)cc(OC)c1 (configuration not stated)	-1	i	5	2	-2
CCCCCCCCCC[N+](C)(C)CC/C=C1/c2ccccc2Sc2ccc(Cl)cc21	6	+	-6	6	1
Cc1ccc(C2=C(CC(=O)O)C(=O)CC2)cc1	1	i	1	3	1
